An excerpt weighted towards active compounds, which were near 3.5% of everything screened.
PG9 binder: binders of HIV-1 gp120 antibody PG9, primary screen, biochemical, TR-FRET. TR-FRET gp120-PG9 antibody binding. inhibition, % at 6.7 µM. 0.43% of 360,000 active. AID 624416, 2012; in the data active means inhibition above about 8.5%
LEDGF integ inh: blockers of LEDGF/p75-dependent integrase strand transfer – biochemical, TR-FRET, high throughput, primary screen; HIV-1 integrase (with human LEDGF/p75); TR-FRET IN-LEDGF/p75 DNA integration, Eu/Cy5; inhibition, % at 3.7 µM; 0.64% of 370,000 active; AID 743269, 2014;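 active means inhibition above the screen-wide mean plus 3 SD, cut at about 13% in these data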;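 further: signal is the Cy5 over europium emission ratio at 671 and 618 nm; 0% = plate median of compound wells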
MBD2 DNA inh: inhibitors of MBD2 binding to methylated DNA, primary screen, biochemical, TR-FRET, DNA-binding domain, human; Methyl-CpG-binding domain protein 2 (Homo sapiens), Q9UBB5; MBD2 binding to methylated oligonucleotide; inhibition, % at 4.4 µM; 0.31% of 370,000 active; in the data active means inhibition above about 13%
Target sequence (Q9UBB5 whole entry, looked up, the tested form may be a part): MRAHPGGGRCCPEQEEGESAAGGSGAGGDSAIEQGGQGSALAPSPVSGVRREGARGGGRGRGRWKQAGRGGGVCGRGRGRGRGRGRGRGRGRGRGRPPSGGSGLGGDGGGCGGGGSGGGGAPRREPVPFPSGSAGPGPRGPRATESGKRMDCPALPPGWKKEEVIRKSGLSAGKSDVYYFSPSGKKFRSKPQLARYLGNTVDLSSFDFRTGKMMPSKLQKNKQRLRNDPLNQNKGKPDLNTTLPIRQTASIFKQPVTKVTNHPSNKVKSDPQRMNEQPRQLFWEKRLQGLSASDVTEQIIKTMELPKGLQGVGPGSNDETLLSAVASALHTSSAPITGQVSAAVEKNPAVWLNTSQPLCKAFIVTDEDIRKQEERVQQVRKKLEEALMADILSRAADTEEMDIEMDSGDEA
DNMT1 inh: human DNMT1 methyltransferase inhibitors, primary screen, biochemical, molecular beacon, fluorescence, HinP1I cleavage, uHTS | DNA (cytosine-5)-methyltransferase 1 (Homo sapiens), P26358 | inhibition (reported as % activation of signal), % at 10 µM | 0.83% of 360,000 active; in the data active means inhibition above about 50%
rCAG binder: binders of r(CAG) RNA repeats, primary screen, biochemical, fluorescence; r(CAG) RNA repeat, TO-PRO-1 dye displacement fluorescence; inhibition, % at 3 µM; 1.3% of 370,000 active; AID 651821, 2012;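 active means inhibition above the plate cutoff, the mean of all test compounds on that plate plus 3 SD, cut at about 35% in these data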;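 further: 0% = DMSO alone and 100% = 100 µM mitoxantrone as full dye displacement; higher means more dye released from RNA so lower well fluorescence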
UHRF1 binding: UHRF1 methylated DNA binding inhibitors, primary screen, counter-screen for MBD2 inhibitor project, biochemical, TR-FRET, human UHRF1, single concentration. UHRF1 binding to methylated oligo. inhibition, % at 4.4 µM. 0.75% of 370,000 active; in the data active means inhibition above about 21%;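 further: UHRF1 SRA domain binding a hemimethylated CpG hairpin DNA probe; 0% = median of test compound wells and 100% = reference inhibitor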
rCAG bind conf: small molecules binding CAG repeat RNA – biochemical, fluorescence, confirmation | shares compounds with rCAG binder | r(CAG) RNA repeat, TO-PRO-1 dye displacement fluorescence | inhibition, % at 3 µM | 70% of 4,300 active | AID 652065, 2013;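 active means inhibition above a per-plate cutoff, the mean inhibition of sample wells plus 3 SD, cut at about 35% in these data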;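 further: loss of TO-PRO-1 fluorescence as compound displaces dye from 1x1 AA loop RNA; 0% = DMSO only wells and 100% = 100 µM mitoxantrone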
dCAG dye counter: displacement of TO-PRO-1 from CAG DNA duplex, counter-screen for rCAG RNA repeat binder project, biochemical, fluorescence, TO-PRO-1 dye, d(CAG) DNA oligo | shares compounds with rCAG binder | d(CAG) DNA oligo TO-PRO-1 dye displacement | inhibition, % at 3 µM | 94% of 4,300 active | AID 652068, 2013;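 active means inhibition above its plate's cutoff, the mean test-well inhibition plus 3 SD, cut at about 4.8% in these data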;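 further: 0% = DNA dye mix with DMSO and 100% = 100 µM mitoxantrone; hits displace the dye from DNA and so lower well fluorescence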
dCAG dye DR: inhibitors of DNA CAG/GTC TO-PRO-1 complex, dose response, counter-screen for rCAG RNA repeat binder project, biochemical, fluorescence, TO-PRO-1 dye. DNA CAG/GTC duplex TO-PRO-1 dye displacement fluorescence. AID 686960, 2013. shares compounds with rCAG binder. IC50, µM. 20% of 250 active; in the data active means IC50 below about 10 µM
Starred values were filed as active, the others as inactive; i = inactive; · = no result shown.

SMILES	PG9 binder	LEDGF integ inh	MBD2 DNA inh	DNMT1 inh	rCAG binder	UHRF1 binding	rCAG bind conf	dCAG dye counter	others
COc1cc(OC)cc(-c2c(-c3cccs3)c3cc(Br)ccc3n2C)c1	-1	7	-7	-2	40*	3	10	9.3*
CC(=O)CCC(=O)CNC(=O)CC[C@H]1O[C@@H](n2ccc(=O)[nH]c2=O)[C@H](O)[C@@H]1O	-1	-3	2	6	1	2	·	·
Cc1nc(CNS(=O)(=O)c2cccc(F)c2)cs1	1	1	-3	2	2	2	·	·
O=C(NC1CCN(Cc2ccccc2)CC1)c1ccccc1NS(=O)(=O)c1ccc(F)c(F)c1	1	0	1	-3	36*	2	21	3
COc1ccc(OCC(=O)Nc2ccc(C(=O)Nc3ccccc3C(=O)O)cc2)cc1	-1	1	2	7	73*	0	75*	30*	dCAG dye DR=i
CCOC(=O)CNC(=O)CSc1nnnn1-c1ccc(C)c(C)c1	1	-3	0	3	-2	1	·	·
O=C(CC1SC(=O)N(c2ccccc2)C1=O)Nc1ccc(Br)cc1 (configuration not stated)	-2	2	-6	-1	42*	-2	9	8.1*
CCOC(=O)[C@@]12CN(C(=O)OC(C)(C)C)CC=C1N(Cc1ccc(OC)cc1)C(=O)[C@H]2CC(=O)NCC12CC3CC(CC(C3)C1)C2	·	-4	4	·	4	0	·	·
COc1nccnc1NS(=O)(=O)c1ccc(NC(=S)NC(=O)/C=C/c2ccc(F)cc2)cc1	-2	4	3	1	71*	0	59*	24*
COc1ccc(CCC(=O)OCC(=O)NCc2ccc3c(c2)OCO3)cc1	0	-1	1	0	2	-3	·	·
CCOC(=O)c1cc(C#N)c(SCC(=O)Nc2ccc(C(C)=O)cc2)[nH]c1=O	-1	0	-5	-2	43*	-2	44*	10*
Cc1cccc(S(=O)(=O)Nc2nc3ccccc3nc2Nc2cccc(C(=O)O)c2)c1	8	0	0	0	53*	-1	57*	20*
Cc1ccc(C(=O)NC2(O)C(=O)c3ccccc3C2=O)cc1C	-1	4	-10	24	2	-1	·	·
COc1ccc(Cc2nnc(SCC(=O)Nc3cc(Cl)ccc3C)[nH]c2=O)cc1	-1	-3	1	0	45*	-2	36*	8.2*
CC(=O)NS(=O)(=O)c1ccc(N=c2ssc3c2-c2cc(C)ccc2NC3(C)C)cc1	-2	0	-2	7	48*	5	45*	16*
CN1CCN(CCc2nc3cc(NC(=O)COc4ccccc4)ccc3n2C)CC1	-1	0	4	2	-9	0	·	·
C=CCN1[C@H](C)COc2cc(N3CCCC3)ccc2S1(=O)=O	·	-4	-3	·	4	0	·	·
O=C(O)c1ccc(-c2nc(-c3ccccc3)c(-c3ccccc3)[nH]2)cc1	0	3	-2	3	36*	-1	36*	6.0*
NNC(=O)c1cc2ccccc2cc1O	-1	2	5	11	41*	1	5	4
Cc1ccc(/C=C(\CCC(=O)O)c2nc3ccccc3s2)cc1[N+](=O)[O-]	-1	6	7	0	49*	6	65*	25*
C=CCNc1nc(NCc2ccccc2)c(C#N)c2c1CN(C)CC2	-1	-2	-7	3	2	-4	·	·
NC(=S)NN=C1c2cc(S(=O)(=O)N3CCOCC3)ccc2-c2ccc(S(=O)(=O)N3CCOCC3)cc21	-2	-4	-4	-18	35*	-17	46*	20*
COc1ccc(C(=O)NC(=S)N2CCOCC2)cc1Br	0	-4	4	3	1	2	·	·
COc1ccc(NC(=O)CSc2nc(-c3ccco3)nc3cc(=O)[nH]n23)cc1Cl	-2	4	-1	6	54*	-2	36*	14*
c1ccc(Cn2nnc3c(NCc4ccc5c(c4)OCO5)nc(C4CC4)nc32)cc1	-1	-2	-4	37	-1	-1	·	·
SMILES	PG9 binder	LEDGF integ inh	MBD2 DNA inh	DNMT1 inh	rCAG binder	UHRF1 binding	rCAG bind conf	dCAG dye counter	others
Cc1ccc(S(=O)(=O)N2CCN(C(=O)CN3CCCSc4ccccc43)CC2)cc1	-1	-1	3	-4	3	-1	·	·
C[C@@H]1C=CCCO[C@]12C(=O)N(Cc1ccc(Br)cc1)c1cccc(Br)c12	-1	-1	3	·	2	-3	·	·
CC1(C(=O)NS(=O)(=O)C2CC2)CCCN(C(=O)c2ccccc2C(F)(F)F)C1 (configuration not stated)	1	-1	-3	0	3	0	·	·
C=C(C)CNC(=O)C1CCC(=O)N(CCCc2ccccc2)C1 (configuration not stated)	-1	-1	3	-3	-4	-1	·	·
N#CC(C#N)=C(Nc1ccc(F)cc1)SCc1cccc(Br)c1	2	-1	-4	-3	47*	-1	51*	16*	dCAG dye DR=>30
O=C(CSc1nc(-c2ccccc2)nc2ccc(F)cc12)Nc1cccc(C(=O)O)c1	1	3	-1	0	8	4	·	·

Compound activity (PubChem)
